# Source: PubChem BioAssay AID1159580 (chemical genetic matrix, 2015)
# Several values for one entry are separate records, joined by “and”; a condition that tells them apart may be missing. Equal entries are not always repeated. About 2,000 (36%) of roughly 5,500 compounds were called active. Inconclusive results (about 18%) are left out. This is one part of the list. Values without a mark were called inactive. Rule as the data show it: active = normalized growth mostly below about 0.91 (no sharp cut-off); inconclusive = no clear call, values can overlap the other calls; inactive = mostly above about 0.92.
# Assay: chemical genetic growth profiling, strain panel (AID 1159580);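 also: tested at 20 µM; growth read once vehicle control cultures reached saturation at 30 °C; 1 = growth at the plate median or of vehicle wells; lower values mean less growth of the strain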
# Conditions: S. cerevisiae deletion strains, growth OD
smiles,measurement,setting,value
COc1ccc(CCN2CCC(Nc3nc4ccccc4n3Cc3ccc(F)cc3)CC2)cc1,normalized growth,"locus YAL021C, strain ccr4, hits give low values",0.721 (active)
same,normalized growth,"locus YAL026C, strain drs2, hits give low values",0.783 (active)
same,normalized growth,"locus YAL030W, strain snc1, hits give low values",0.988
same,normalized growth,"locus YBL061C, strain skt5, hits give low values",0.969
same,normalized growth,"locus YBR009C, strain hhf1, hits give low values",0.936
same,normalized growth,"locus YBR021W, strain FUR4, hits give low values",0.821 (active)
same,normalized growth,"locus YBR023C, strain chs3, hits give low values",0.959
same,normalized growth,"locus YBR171W, strain sec66, hits give low values",0.992
same,normalized growth,"locus YBR229C, strain ROT2, hits give low values",0.972
same,normalized growth,"locus YBR231C, strain swc5, hits give low values",0.981
same,normalized growth,"locus YBR279W, strain paf1, hits give low values",0.954
same,normalized growth,"locus YCL011C, strain gbp2, hits give low values",0.935
same,normalized growth,"locus YCL016C, strain dcc1, hits give low values",0.919
same,normalized growth,"locus YCL029C, strain bik1, hits give low values",0.983
same,normalized growth,"locus YCL061C, strain MRC1, hits give low values",0.96
same,normalized growth,"locus YCL069W, strain vba3, hits give low values",0.953
same,normalized growth,"locus YCR088W, strain abp1, hits give low values",0.924
same,normalized growth,"locus YDL005C, strain med2, hits give low values",0.967
same,normalized growth,"locus YDL035C, strain GPR1, hits give low values",0.972
same,normalized growth,"locus YDL040C, strain nat1, hits give low values",0.985
same,normalized growth,"locus YDL074C, strain BRE1, hits give low values",0.935
same,normalized growth,"locus YDL101C, strain DUN1, hits give low values",0.984
same,normalized growth,"locus YDL134C, strain PPH21, hits give low values",0.983
same,normalized growth,"locus YDL185W, strain tfp1, hits give low values",0.984
same,normalized growth,"locus YDL192W, strain arf1, hits give low values",0.986
same,normalized growth,"locus YDR001C, strain nth1, hits give low values",0.972
same,normalized growth,"locus YDR069C, strain doa4, hits give low values",0.874 (active)
same,normalized growth,"locus YDR101C, strain arx1, hits give low values",0.992
same,normalized growth,"locus YDR137W, strain rgp1, hits give low values",1.18 [resistant] (active)
same,normalized growth,"locus YDR150W, strain NUM1, hits give low values",1
same,normalized growth,"locus YDR159W, strain sac3, hits give low values",0.986
same,normalized growth,"locus YDR162C, strain NBP2, hits give low values",0.986
same,normalized growth,"locus YDR195W, strain ref2",0.971
same,normalized growth,"locus YDR297W, strain sur2, hits give low values",0.999
same,normalized growth,"locus YDR318W, strain mcm21, hits give low values",0.984
same,normalized growth,"locus YDR334W, strain swr1, hits give low values",0.979
same,normalized growth,"locus YDR335W, strain msn5, hits give low values",0.959
same,normalized growth,"locus YDR388W, hits give low values",0.687 (active)
same,normalized growth,"locus YDR392W, strain spt3, hits give low values",0.742
same,normalized growth,"locus YDR502C, strain sam2, hits give low values",0.977
same,normalized growth,"locus YEL003W, strain gim4, hits give low values",0.96
same,normalized growth,"locus YEL037C, strain rad23, hits give low values",0.867 (active)
same,normalized growth,"locus YEL061C, strain CIN8 (second series), hits give low values",0.981
same,normalized growth,"locus YEL061C, strain CIN8, hits give low values",0.993
same,normalized growth,"locus YER015W, strain faa2, hits give low values",0.93
same,normalized growth,"locus YER016W, strain bim1, hits give low values",0.911 (active)
same,normalized growth,"locus YER110C, hits give low values",0.992
same,normalized growth,"locus YER111C, strain swi4, hits give low values",0.962
same,normalized growth,"locus YER155C, strain BEM2 (second series), hits give low values",0.822 (active)
same,normalized growth,"locus YER155C, strain BEM2, hits give low values",0.991
same,normalized growth,"locus YER167W, strain BCK2, hits give low values",0.973
same,normalized growth,"locus YFR010W, strain ubp6, hits give low values",0.838 (active)
same,normalized growth,"locus YGL078C, strain dbp3, hits give low values",0.985
same,normalized growth,"locus YGL086W, strain mad1, hits give low values",1.02
same,normalized growth,"locus YGL167C, strain pmr1, hits give low values",1
same,normalized growth,"locus YGL173C, strain kem1, hits give low values",0.982
same,normalized growth,"locus YGL227W, strain vid30, hits give low values",0.981
same,normalized growth,"locus YGL240W, strain doc1, hits give low values",0.978
same,normalized growth,"locus YGL248W, strain PDE1, hits give low values",0.985
same,normalized growth,"locus YGL253W, strain hxk2, hits give low values",0.904 (active)
same,normalized growth,"locus YGR135W, strain pre9, hits give low values",0.877 (active)
same,normalized growth,"locus YGR229C, strain SMI1, hits give low values",0.971
same,normalized growth,"locus YGR252W, strain gcn5, hits give low values",0.9
same,normalized growth,"locus YHR013C, strain ard1, hits give low values",0.857
same,normalized growth,"locus YHR027C, strain rpn1, hits give low values",0.954
same,normalized growth,"locus YHR030C, strain SLT2, hits give low values",0.997 and 0.996
same,normalized growth,"locus YHR079C, strain IRE1 (second series), hits give low values",0.984
same,normalized growth,"locus YHR079C, strain IRE1, hits give low values",0.972
same,normalized growth,"locus YHR094C, strain hxt1, hits give low values",0.986
same,normalized growth,"locus YHR129C, strain ARP1, hits give low values",0.988
same,normalized growth,"locus YHR142W, strain chs7, hits give low values",0.888
same,normalized growth,"locus YHR200W, strain rpn10, hits give low values",0.994
same,normalized growth,"locus YIL066C, strain RNR3, hits give low values",0.974
same,normalized growth,"locus YIL073C, strain SPO22, hits give low values",1.74 [resistant] (active)
same,normalized growth,"locus YIL125W, strain kgd1, hits give low values",0.993
same,normalized growth,"locus YIR030C, strain dcg1, hits give low values",0.99
same,normalized growth,"locus YJL092W, strain hpr5, hits give low values",0.917 (active)
same,normalized growth,"locus YJL095W, strain BCK1 (second series), hits give low values",0.991
same,normalized growth,"locus YJL095W, strain BCK1, hits give low values",0.923 and 0.988
same,normalized growth,"locus YJL115W, strain asf1, hits give low values",0.976
same,normalized growth,"locus YJL129C, strain trk1, hits give low values",0.972
same,normalized growth,"locus YJL134W, strain LCB3, hits give low values",0.998
same,normalized growth,"locus YJL154C, strain vps35, hits give low values",0.962
same,normalized growth,"locus YJL164C, strain tpk1, hits give low values",0.957
same,normalized growth,"locus YJL166W, strain qcr8, hits give low values",0.974
same,normalized growth,"locus YJL168C, strain set2, hits give low values",0.994
same,normalized growth,"locus YJL187C, strain SWE1 (second series), hits give low values",0.976
same,normalized growth,"locus YJL187C, strain SWE1, hits give low values",0.982
same,normalized growth,"locus YJR043C, strain POL32, hits give low values",0.998
